Screening data deposited in PubChem by National Center for Advancing Translational Sciences (NCATS).
In the library only some 5.3% were active in any assay of this set; here they are far more common.
IMPase inh – membrane-permeable compound that blocks inositol monophosphatase; P97697; CHO-M1 cells, IP1 accumulation, HTRF TR-FRET ratio; inhibition (IP1 accumulation), % at 46.1 µM; 120,000 tested, under 10 active; active = well fitted curve in the direction sought with a large enough effect in the signal ratio, not every such curve was filed as active; inconclusive = small, poorly fitted or top-dose-only effect, or a change in a side signal; inactive = no such curve, though single readings can be large or run the other way; the % refers to the signal ratio;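 also: cells stimulated with carbachol in lithium chloride buffer; plate controls were DMSO basal wells for no effect and reference inhibitor wells for full effect; higher means more IMPase inhibition seen as more IP1 and lower FRET ratio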
Target sequence (P97697 whole entry, looked up): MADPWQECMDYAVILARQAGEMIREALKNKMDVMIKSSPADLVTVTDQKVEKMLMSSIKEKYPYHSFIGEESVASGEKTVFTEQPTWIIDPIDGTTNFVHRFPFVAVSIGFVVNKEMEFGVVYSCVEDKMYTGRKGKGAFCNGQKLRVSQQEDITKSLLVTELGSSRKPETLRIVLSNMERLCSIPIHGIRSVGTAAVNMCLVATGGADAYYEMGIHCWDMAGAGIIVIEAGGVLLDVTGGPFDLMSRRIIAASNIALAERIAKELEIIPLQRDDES
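CHO-M1 cells (CHO stably expressing M1 receptor), compound up to 46 uM final, stimulated with carbachol (50 uM as added) in buffer with 50mM LiCl, pH 7.4, 30 min at 37C. Cytosolic IP1 read by TR-FRET; AC50 from Hill fits.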
PNC inhibitor – inhibitors of perinucleolar compartment assembly; PC3M PTB-GFP, PNC prevalence imaging, 16 h; hits give low values; activity change (PNC), negative = inhibition, % at 10 µM; hit rate 3.1% among 140,000; AID 2417;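 active = readout at or below -70, meaning at least 70% loss of cells showing the perinucleolar compartment, a nuclear body marking cancer cells; inconclusive = readout between -30 and a set limit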;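 also: plate controls were DMSO wells for no effect and camptothecin positive control wells for full effect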
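PC3M cells stably expressing PTB-GFP, 750–1000 cells/well, treated 16 h at 37 °C with compound (23 nl of library stock), in duplicate. After paraformaldehyde fixation and Hoechst stain, imaged at 20x; PNC prevalence scored by image analysis.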
15-hLO-2 inh – inhibitors of human 15-lipoxygenase 2 (ALOX15B) | O15296 | purified 15hLO-2, xylenol orange hydroperoxide absorbance | Potency, µM (series often up to 57.1 µM), for the others: top-dose activity change, negative = inhibition, hits mostly inhibitors | hit rate 0.56% among 110,000; also: potency is read from the fitted curve at half-maximal effect; nearly all actives have a fitted effect of over 60% in size
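Read-out: hydroperoxide product oxidises ferrous iron, measured as xylenol orange complex via the 573-to-405 nm absorbance ratio after 30 min. Reaction: 50 nM enzyme, 15 min compound preincubation, 45 uM arachidonic acid, 90 min RT, Hepes pH 7.5 with Triton X-100.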
IMPase Li cell – IMPase inhibition in cells with lithium potentiation; hit rate 0.35% among 210,000; CHO-M1 cells, IP1 TR-FRET (IP-One), carbachol + lithium; Potency, µM (top dose mostly 59.4 µM), for inactives: at the highest dose activity, negative = IMPase inhibition, hits mostly inhibitors; AID 1457;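 also: IP1 builds up when IMPase is blocked and the TR-FRET signal falls; potency is read from the fitted curve at half-maximal effect; plate controls were basal vehicle for no effect and high inhibitor control for full effect; nearly all actives have a fitted effect of over 50% in size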
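CHO cells stably expressing M1 receptor (2000/well) were cultured 16–30 h, then exposed to compounds with a small lithium addition for 30 min at 37C. IP1 was measured by TR-FRET competition; AC50 from Hill fits.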
HPGD inh – HPGD (human) dehydrogenase inhibition; purified HPGD, NADH fluorescence kinetic, PGE2 substrate; Potency, µM, without a hit: at the highest dose activity change, negative = inhibition, hits mostly inhibitors; hit rate 4.3% among 150,000; P15428; active = well fitted inhibition curve with a large enough effect, not every such curve was filed as active; inconclusive = small, poorly fitted or top-dose-only effect, or another doubt; inactive = no such curve, though single readings can be large or run the other way; also: potency is read from the fitted curve at half-maximal effect
Target sequence (P15428 whole entry, looked up): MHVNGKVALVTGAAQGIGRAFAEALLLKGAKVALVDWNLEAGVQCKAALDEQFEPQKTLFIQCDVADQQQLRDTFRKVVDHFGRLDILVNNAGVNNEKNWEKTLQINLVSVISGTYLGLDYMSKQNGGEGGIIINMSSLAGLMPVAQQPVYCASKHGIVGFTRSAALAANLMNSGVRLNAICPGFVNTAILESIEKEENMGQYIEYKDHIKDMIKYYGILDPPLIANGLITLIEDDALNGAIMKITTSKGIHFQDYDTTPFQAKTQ
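NADH formation kinetics: reaction with 30 uM PGE2 and 1 mM NAD+ (final), 20 nM enzyme, Tris-HCl pH 8 with Tween 20, after 15 min compound preincubation at room temperature. Fluorescence change, last versus first of five reads.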
ALOX12 inhib – 12-hLO (ALOX12) enzyme inhibition; P18054; purified 12-hLO, xylenol orange hydroperoxide absorbance; Potency, µM (series often up to 57.1 µM), for the others: at the highest dose activity change, negative = inhibition, actives largely listed as inhibitors; hit rate 0.12% among 150,000; also: potency is read from the fitted curve at half-maximal effect; nearly all actives have a fitted effect of over 55% in size
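Purified human 12hLO (150 nM final) was preincubated with compounds for 15 min at room temperature in 25 mM Hepes pH 7.0, 0.01% Triton X-100, then reacted with 40 uM arachidonic acid for 30 min. Hydroperoxide was detected with ferrous iron/xylenol orange.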
Starred values were filed as active, the others as inactive; ? = inconclusive; . = no result given; ! = not confirmed by another sample; [ ] = dose if it differs, or a comment. Unless noted, calls follow the shape of the dose curve; as a rule, active = well fitted curve in the direction sought with a large enough effect; inconclusive = small, poorly fitted or top-dose-only effect, or another doubt; inactive = no such curve, though single readings can be large; an effect the other way counts as inactive or inconclusive. Unless noted, % is scaled to controls: 0 for no effect and ±100 for the full control effect.

SMILES | IMPase inh | PNC inhibitor | 15-hLO-2 inh | IMPase Li cell | HPGD inh | ALOX12 inhib
O=C(NC1CCCCC1)C(c1cccs1)N(C(=O)c1ccco1)c1ccc2c(c1)OCCO2 (stereo not drawn) | -12 | -100* | . | 7% | -9% | -2%
N#Cc1c(NC(=O)CCCC(=O)O)sc2c1CCCCC2 | . | 10 | . | -1% | -22% | 1%
O=c1cc(O)c2c(=O)n(-c3ccccc3)c3c(c2o1)CCCCCC3 | . | -88* | . | 5% | -28% | -5%
O=c1cc(-c2ccccc2)oc2c(O)c(O)ccc12 | . | . | ? | 38% | 3.2µM* | -2%
O=C1C2C3C=CC(C4CC34)C2C(=O)N1/N=C/c1ccc(-c2ccc(Cl)cc2[N+](=O)[O-])o1 (stereo not drawn) | 8 | ? | -10% | 20%[38.3 µM] | ? | 0%
COC(=O)Cc1cc(=O)n(-c2nc3ccccc3[nH]2)[nH]1 | -16 | -100* | . | 6% | -5% | 1%
NCC[C@H](O)C(=O)N[C@H]1C[C@@H](N)[C@@H](O[C@H]2O[C@@H](CN)[C@@H](O)[C@@H](O)[C@@H]2O)[C@@H](O)[C@@H]1O[C@H]1O[C@@H](CO)[C@@H](O)[C@@H](N)[C@@H]1O | 1[20.6 µM] | . | 36%[25.6 µM] | -2% | 4% | 6%[25.6 µM]
CC(C)(C)c1ccc(OC(=O)c2ccc(-n3cncn3)nc2)cc1 | . | . | . | -12% | . | .
O=C(O)/C=C/c1cn(-c2ncc(C(F)(F)F)cc2Cl)c2ccccc12 | 24 | ? | -26% | -9%[38.3 µM] | 2µM* | -7%
Cc1cccc(/C=C/C(=O)c2ccc(NC3=NCCCS3)cc2)c1 | . | 33 | . | 13% | -22% | -3%
CCN(CC)S(=O)(=O)c1ccc(NC2CCCc3ccccc32)nc1 (stereo not drawn) | 9 | -100* | . | 13% | -23% | -2%
Cc1cc(C)c2c(-n3cccc3)nn(C)c2n1 | 1 | -109* | 4% | 0%[38.3 µM] | -16% | 7%
Cn1c(=O)nc2n(Cc3ccccc3)c3cccc(Cl)c3cc-2c1=O | -9 | -15 | . | 4% | ? | -5%
O=C(COc1ccc(Cl)cc1)N1CCN(S(=O)(=O)c2ccccc2)CC1 | 0 | 22 | 5% | 32%[38.3 µM] | -1% | 3%
CC(C)Cn1c(-c2ccc(F)cc2)n[nH]c1=S | -4 | -13 | -6% | 3%[38.3 µM] | 28µM* | -5%
COc1ccc(OCc2nnc(SCc3ccc(C(=O)O)cc3)o2)cc1 | . | . | . | 6% | . | .
COc1ccc(C(c2c(C)[nH]n(C(N)=S)c2=O)C(C#N)C#N)cc1 (stereo not drawn) | 17 | ? | . | 13% | 32µM* | -21%
COC(=O)[C@@]1(Cc2ccccc2)[C@H]2c3cc(C(=O)N4CCCC4)n(Cc4cccc5ccccc45)c3C[C@H]2CN1C(=O)c1ccccc1 | . | . | 0% | 23% | -9% | -3%
Cc1sc(NC(=O)c2sc3nc4c(C)cccc4cc3c2N)c(C#N)c1C | -4 | ? | . | -20%[38.3 µM] | 7.1µM* | -28%
COc1cc(C2C3CN(C)CC=C3C(C#N)=C(N)C2(C#N)C#N)ccc1OC(C)C (stereo not drawn) | 1 | ? | -1% | -4%[38.3 µM] | -15% | -4%
O=C(N/N=C/c1ccc(COc2ccc(Br)cc2)o1)c1ccco1 | . | 33 | . | 1% | -5% | 2%
Cc1ccc(NC(=O)CCn2nc(-c3ccccc3)c3ccccc3c2=O)c(C)c1 | 9 | . | . | . | . | .
COc1cc(-c2nc(CN(C)Cc3nnc(C)o3)c(C)o2)ccc1F | . | . | . | -4% | . | .
CS(=O)(=O)N(CC(=O)NCc1ccncc1)c1ccc(F)c(Cl)c1 | . | . | . | 7% | . | .
COCC(=O)C(C(=O)OC)[C@H](CCc1ccccc1)NC(=O)OC (stereo partly drawn) | . | . | . | 12% | -10% | .
SMILES | IMPase inh | PNC inhibitor | 15-hLO-2 inh | IMPase Li cell | HPGD inh | ALOX12 inhib
CC(=O)c1cccc(NC(=S)NCc2ccco2)c1 | . | . | . | 10% | . | .
O=C(NCc1cccc(CNC(=O)c2ccco2)c1)c1ccco1 | 13 | ? | 7% | -16%[38.3 µM] | 14µM* | -2%
COc1cc(-c2nnc(SCc3cc(=O)oc4cc(O)c(O)cc34)o2)cc(OC)c1OC | 3 | -7 | ? | 33%[38.3 µM] | 7.9µM* | -21%
Cc1ccc(C(=O)NN2C(=O)CSC2=S)cc1 | . | -84* | . | -5% | -12% | -6%
CCOC(=O)C1C(=O)C(C(C)=O)C(=O)CC1CC(C)SCC (stereo not drawn) | -6 | 12 | 12% | 20%[38.3 µM] | -13% | -8%
NC(=O)C1CCN(C(=S)NCc2ccc3c(c2)OCO3)CC1 | . | . | . | 7% | . | .
CC(=O)O[C@H]1C[C@H]2CC[C@@H]3[C@@H](CC[C@]4(C)[C@H](OC(C)=O)[C@H]([N+]5(C)CCCCC5)C[C@@H]34)[C@]2(C)C[C@H]1[N+]1(C)CCCCC1 | 7[20.6 µM] | . | -1%[25.6 µM] | -5% | -4% | 1%[25.6 µM]
Cc1ccc(-n2c(C(C)n3nc(C)c([N+](=O)[O-])c3C)n[nH]c2=S)cc1 (stereo not drawn) | -8 | 2 | . | 4% | -14% | -4%
Cc1ccccc1-c1cc(C(=O)Nc2sc(C(=O)OC(C)C)c(C)c2C#N)c2ccccc2n1 | 12 | ? | -13% | 10%[38.3 µM] | 16µM* | -13%
Cc1cc(C)nc(NS(=O)(=O)c2ccc(NC(=O)c3ccco3)cc2)n1 | -8 | -3 | -8% | -7%[38.3 µM] | -5% | -6%
Cc1cc(C)c2c(=O)[nH]c(SCc3ccccc3)nc2n1 | . | . | . | 6% | . | .
CC(NC(=O)c1ccc2c(c1)OCCO2)c1ccc(S(N)(=O)=O)cc1 (stereo not drawn) | . | . | . | -3% | . | .
COC(=O)[C@@]1(Cc2ccc(OC)cc2)[C@@H]2[C@@H](CC(=O)[C@H]2CC(=O)C(=O)N(C)C)CN1C(=O)c1ccccc1 | . | -88* | -3% | 1% | -5% | -2%
Nc1c(N=Nc2ccc(-c3ccc(N=Nc4cc(S(=O)(=O)O)c5ccccc5c4N)cc3)cc2)cc(S(=O)(=O)O)c2ccccc12 | . | . | 3.2µM* | 10% | 16µM* | ?
O=C1NC2(CCCCC2)Cc2ccccc21 | 3 | ? | 5% | 7%[38.3 µM] | -27% | -2%
CCN(CC)C(=O)c1ccc(Nc2nnc(C)c3ccccc23)cc1 | ? | -25 | . | -14% | 2.2µM* | 4%
Cc1cccc(C)c1NC(=O)Cn1c(=O)n(CCCC(=O)NCc2ccco2)c(=O)c2sccc21 | 1 | -91* | 6% | . | . | -6%
O=C(O)c1ccccc1C(=O)Nc1ccc(-c2csc(-c3ccccc3)n2)cc1 | -11 | -98* | . | -25% | ? | -2%
Cc1ccc2c(CC(=O)OCc3nc(N)nc(Nc4ccccc4C)n3)coc2c1 | 4 | ? | 33% | 12%[38.3 µM] | -17% | -12%
Cc1ccc(C2(c3noc(CN(C)Cc4cccnc4)n3)CCCC2)cc1 | . | . | . | 13% | . | .
CCn1c(C(=O)NCCCN2CCc3ccccc3C2)cc2sccc21 | 11[1.84 µM] | ? | 11%[11.4 µM] | 58%[38.3 µM] | -11% | -8%
CN(Cc1nc(-c2ccccn2)no1)S(=O)(=O)c1ccc(Br)cc1 | 4 | 21 | 2% | 14%[38.3 µM] | 22µM* | -3%
